PubChem BioAssay (NCATS)
Inconclusive results are not listed. Activity calls are given as the source filed them. Calls come from the whole dose curve; as a rule, active = well fitted curve in the direction sought with a large enough effect; inconclusive = small, poorly fitted or top-dose-only effect, or another doubt; inactive = no such curve, though single readings can be large; an effect the other way counts as inactive or inconclusive.

How the values were obtained:
[1] = BET inhibitor-based combinations targeting novel dependencies in MECOM-rearranged (r) AML: SET-2 cell line (AID 2202231); conditions: SET-2 AML cells viability, CellTiter-Glo luminescence, 48 h; viability: hits give low values, concentration not given here; note: nearly all actives have a fitted effect of over 35% in size;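 for viability: plate controls were DMSO treated cells for no effect and wells without cells for full effect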
Summary of the method: (§1)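 Each compound was tested at eleven concentrations on cells seeded at 500/well. After two days' incubation, ATP-based luminescence reported viability; responses relative to DMSO and blank wells yielded AUC and cell-line-centred Z-AUC.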

[2] = BET inhibitor-based combinations targeting novel dependencies in MECOM-rearranged (r) AML: OCI-AML3 cell line (AID 2202232); conditions: Potency: OCI-AML3 viability; note: nearly all actives have a fitted effect of over 35% in size
Summary of the method: as §1

[3] = BET inhibitor-based combinations targeting novel dependencies in MECOM-rearranged (r) AML: MV-4-11 cell line (AID 2202233); note: nearly all actives have a fitted effect of over 45% in size
Summary of the method: (§2)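 First, 500 cells per well were seeded; next, drugs were pinned as 11-point doses; then plates sat 48 hr in the incubator; finally CellTiter-Glo was added and luminescence read, with AUC and Z-AUC computed.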

[4] = BET inhibitor-based combinations targeting novel dependencies in MECOM-rearranged (r) AML: HNT-34 cell line (AID 2202234); note: nearly all actives have a fitted effect of over 35% in size
Summary of the method: as §2

[5] = BET inhibitor-based combinations targeting novel dependencies in MECOM-rearranged (r) AML: UCSD-AML1 cell line (AID 2202235); note: nearly all actives have a fitted effect of over 40% in size
Summary of the method: as §2

[6] = BET inhibitor-based combinations targeting novel dependencies in MECOM-rearranged (r) AML: AML-191 cell line (AID 2202236; note: nearly all actives have a fitted effect of over 35% in size)
Summary of the method: as §1

[7] = BET inhibitor-based combinations targeting novel dependencies in MECOM-rearranged (r) AML: AML-194 cell line (AID 2202237; note: nearly all actives have a fitted effect of over 40% in size)
Summary of the method: as §1
Potency is the fitted concentration of half-maximal effect.

Clc1ccc(-c2nc3sccn3c2/C=N/OCc2ccc(Cl)c(Cl)c2)cc1
inactive: viability [1] 112% | Potency [2] | Potency [3] | Potency [4] | Potency [5] | Potency [6] | Potency [7]

COC(=O)/C=C/C(=O)OC
inactive: viability [1] 117% | Potency [2] | Potency [3] | Potency [4] | Potency [5] | Potency [6] | Potency [7]

C[N+](C)(C)CC(=O)O
inactive: viability [1] 112% | Potency [2] | Potency [3] | Potency [4] | Potency [5] | Potency [6] | Potency [7]

CC(=O)N1c2ccc(-c3ccc(C(=O)O)cc3)cc2[C@H](Nc2ccc(Cl)cc2)C[C@@H]1C
active: Potency [1] 0.372 µM | Potency [2] 0.0661 µM | Potency [3] 0.0934 µM | Potency [4] 0.468 µM | Potency [5] 1.32 µM | Potency [6] 0.468 µM

CCN(CC)CCNC(=O)c1c(C)[nH]c(/C=C2/C(=O)Nc3ccc(-c4csc(-c5ccccc5)n4)cc32)c1C
active: Potency [1] 9.34 µM | Potency [2] 18.6 µM | Potency [3] 1.18 µM | Potency [4] 26.3 µM | Potency [5] 9.34 µM | Potency [6] 7.42 µM

CC(C)(O)CNc1ncc(-c2ccnc(Nc3ccncc3)n2)c(CC2CC2)n1
active: Potency [1] 18.6 µM | Potency [2] 18.6 µM | Potency [3] 5.9 µM | Potency [4] 9.34 µM | Potency [5] 14.8 µM | Potency [6] 13.2 µM | Potency [7] 16.6 µM

CC(=O)OCC(=O)[C@@]12OC(C)(C)O[C@@H]1C[C@H]1[C@@H]3C[C@H](F)C4=CC(=O)C=C[C@]4(C)[C@@]3(F)[C@@H](O)C[C@@]12C
inactive: viability [1] 105% | Potency [2] | Potency [3] | Potency [4] | Potency [5] | Potency [6]

C=C1C(=O)O[C@H]2C[C@H](C)C(/C=C/C(C)=O)=CC[C@H]12
active: Potency [1] 4.68 µM | Potency [2] 1.18 µM | Potency [3] 1.86 µM | Potency [4] 3.32 µM | Potency [5] 2.09 µM | Potency [6] 2.35 µM

C=CC(=O)Nc1cccc(C)c1Nc1ncc2cc(-c3c(Cl)c(OC)cc(OC)c3Cl)ccc2n1
active: Potency [1] 14.8 µM | Potency [2] 10.5 µM | Potency [3] 4.17 µM | Potency [4] 8.33 µM | Potency [5] 5.25 µM | Potency [6] 13.2 µM | Potency [7] 11.8 µM

O=c1c(-c2ccc(O)cc2)coc2c([C@@H]3O[C@H](CO)[C@@H](O)[C@H](O)[C@H]3O)c(O)ccc12
inactive: viability [1] 113% | Potency [2] | Potency [3] | Potency [4] | Potency [5] | Potency [6] | Potency [7]

Cc1ccc(NC(=O)c2ccc3c(c2)OCCO3)cc1NC(=O)c1ccc2nc(OCCN3CCCC3)ccc2c1
active: Potency [1] 0.144 µM | Potency [2] 0.257 µM | Potency [3] 0.091 µM | Potency [4] 0.0456 µM | Potency [5] 0.129 µM | Potency [6] 0.162 µM | Potency [7] 0.204 µM

CN(C)C(N)=NC(=N)N
inactive: viability [1] 120% | Potency [2] | Potency [3] | Potency [4] | Potency [5] | Potency [6] | Potency [7]

CO[C@H]1/C=C/O[C@@]2(C)Oc3c(C)c(O)c4c(O)c(c5c(nc6cc(C)ccn65)c4c3C2=O)NC(=O)/C(C)=C\C=C\[C@H](C)[C@H](O)[C@@H](C)[C@@H](O)[C@@H](C)[C@H](OC(C)=O)[C@@H]1C
inactive: viability [1] 111% | Potency [2] | Potency [3] | Potency [4] | Potency [5] | Potency [6] | Potency [7]

CC1(C(=O)O)CCC2(C)CCC3(C)C(=CC(=O)C4C5(C)CCC(OC6OC(C(=O)O)C(O)C(O)C6OC6OC(C(=O)O)C(O)C(O)C6O)C(C)(C)C5CCC43C)C2C1 (stereo not given)
inactive: viability [1] 124% | Potency [2] | Potency [3] | Potency [4] | Potency [5] | Potency [6]

CC1(C)S[C@H]2[C@H](NC(=O)[C@@H](N)c3ccc(O)cc3)C(=O)N2[C@H]1C(=O)O
inactive: viability [1] 99.7% | Potency [2] | Potency [3] | Potency [4] | Potency [5] | Potency [6] | Potency [7]
